# RAD54 branch = RAD54 (human) branch migration inhibition | AID 602329 | inhibition, % at 10.4 µM | RAD54 Holliday junction branch migration, FAM/BHQ fluorescence | 0.14% of 360,000 active | Q92698;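 active = mean normalized replicate activity at least 40 and at least half of replicates scoring 40 or more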;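 note: 0% = median of neutral control wells and 100% = median of positive control wells; inhibitors cause a drop in the FAM fluorescence signal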
# RAD52 inh = RAD52 (human) annealing inhibition; P43351; recombinant RAD52 DNA annealing, FRET fluorescence; inhibition, % at 18.7 µM; 0.46% of 360,000 active;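 active = every replicate showing at least 50% inhibition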
# Target sequence (P43351 whole entry, looked up): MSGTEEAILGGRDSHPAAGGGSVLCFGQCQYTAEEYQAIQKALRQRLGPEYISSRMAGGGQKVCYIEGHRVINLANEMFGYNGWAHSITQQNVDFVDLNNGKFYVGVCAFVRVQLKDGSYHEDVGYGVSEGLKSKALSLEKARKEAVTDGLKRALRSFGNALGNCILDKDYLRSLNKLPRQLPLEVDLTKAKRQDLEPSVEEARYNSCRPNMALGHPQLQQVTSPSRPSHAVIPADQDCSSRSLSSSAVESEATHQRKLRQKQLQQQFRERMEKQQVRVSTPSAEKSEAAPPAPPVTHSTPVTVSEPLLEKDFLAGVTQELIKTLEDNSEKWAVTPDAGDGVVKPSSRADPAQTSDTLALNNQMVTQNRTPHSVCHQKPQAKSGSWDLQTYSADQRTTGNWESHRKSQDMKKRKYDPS
# N-glyco inh = N-linked glycosylation inhibition. D54 ERlucT glycosylation luciferase reporter, 24 h; percent of 100 nM tunicamycin response. reporter increase, % at 12.5 µM. 0.23% of 360,000 active;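 active = mean luciferase reporter signal, scaled so untreated is 0 and the glycosylation-blocking control 100, at or above a set limit in every replicate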;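 note: luciferase carries N-glycosylation sites so blocking glycosylation raises the light; 0% = median of neutral control wells and 100% = median of 100 nM tunicamycin wells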
# dFosB act = mouse delta FosB homodimer activation | P13346 | purified delta FosB, TAMRA-CDK5 oligo fluorescence polarization; percent of positive-control signal above neutral wells | activation, % at 25 µM | 0.99% of 340,000 active;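 active = mean activation above about 17%, with every replicate also reaching it, limit read from the data, passing the limit was not always enough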
# PvdQ inh = P. aeruginosa PvdQ acylase inhibition; 0.063% of 340,000 active; inhibition, % at 10 µM; purified PvdQ acylase, fluorescence plate reader; AID 488965; in the data active = inhibition above about 30%, passing the limit was not always enough;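 note: 0% = vehicle neutral wells and 100% = reference inhibitor wells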
# CFTR F508del cor = correctors of CFTR F508del function in bronchial epithelial cells; 0.36% of 350,000 active; CFBE cells, YFP halide quenching; stimulated with forskolin plus potentiator P3; % fluorescence drop versus neutral controls; AID 720511; activity (quench increase), % at 7.58 µM;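 active = mean added fluorescence quench of at least 8% versus neutral control, with both replicates also reaching 8%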;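 note: cells transiently co-express mutant CFTR-F508del with the halide-sensitive YFP; corrector assay measuring rescue of mutant channel to the surface after 24 h compound exposure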
# The depositor's hits bear a star; . = not tested or not shown. Rows were chosen to be rich in hits. Some 1.5% of all compounds tested hit in one or more screens of this group.
SMILES,RAD54 branch,RAD52 inh,N-glyco inh,dFosB act,PvdQ inh,CFTR F508del cor
Cc1ccc(Nc2nc(CSc3nnc(-c4ccncc4)n3C)cs2)cc1,-1,.,-8,-5,6,.
COc1cc(-c2noc(C)c2C#Cc2ccsc2)cc(OC)c1OC,12,-2,20,5,21,11*
COc1ccccc1CN1C[C@@H](C)[C@H](OC)CN(C)C(=O)c2cc(NC(=O)Nc3ccccc3OC)ccc2OC[C@H]1C,6,52*,.,.,.,-3
C[C@@H]1CN([C@@H](C)CO)C(=O)c2cc(NC(=O)Cc3ccccc3)ccc2O[C@@H](C)CCCCO[C@H]1CN(C)Cc1ccc(C(F)(F)F)cc1,-1,.,.,.,.,0
C[C@@H]1CN([C@H](C)CO)S(=O)(=O)c2ccc(C3=CCCCC3)cc2O[C@H]1CN(C)C(=O)C1CCOCC1,-2,-2,.,.,.,-2
O=C(C[C@@H]1C=C[C@H](NC(=O)Nc2cc(F)ccc2F)[C@H](CO)O1)Nc1ccc(-c2ccccc2)cc1,-8,-6,.,.,.,-1
CN(C)CCCNC(=O)C[C@H]1CC[C@H]2[C@@H](COc3ccc(NC(=O)c4ccccc4F)cc3C(=O)N2C)O1,8,-8,.,.,.,-1
CCN(CC)c1ccc(/C=N/Nc2nc3ccccc3[nH]2)c(O)c1,12,.,-10,32*,-6,.
Cc1ccc(S(=O)c2ccc(C)cc2)cc1,9,.,1,8,79*,.
COc1ccc2c3c([nH]c2c1)[C@@H](CO)N(Cc1nccs1)CC31CCN(Cc2cccnc2)CC1,.,60*,.,.,.,2
O=C(Cc1ccccc1)Nc1cccnc1,.,-11,2,0,2,0
COCCCn1c(=N)c(C(N)=S)cc2c(=O)n3cccc(C)c3nc21,30,34,4,-7,-16,-1
CCC1CCCCN1CCCNC(=O)c1ccc2c(c1)NC(=O)CS2 (stereo unspecified),-23,-23,2,0,-8,-1
O=C(Nc1ccc(C(F)(F)F)cc1)N1[C@@H]2CNC[C@H]1C2c1ccc(-c2cccnc2)cc1 (stereo partly specified),.,19,.,.,.,1
COc1cc2c(cc1OC)C(c1cccs1)N(C(=O)c1cccnc1)CC2 (stereo unspecified),-2,-5,80*,-9,-20,9.9*
CCC(=O)N[C@@H]1CC[C@H](CC(=O)NCC2CC2)O[C@H]1CO,.,17,.,.,.,-3
COc1cccc(NC(=O)Nc2ccc3c(c2)C(=O)N(C)C[C@H](OC)[C@H](C)CN(C)[C@@H](C)CO3)c1,0,93*,.,.,.,2
CCCOc1ccc(F)cc1-c1cc(C(=O)Nc2ccc(C(C)C)cc2)[nH]n1,7,11,55*,.,.,-4
Cc1cc(Br)cn2c(Cc3ccsc3)c(-c3ccc(F)cc3)nc12,-6,-69,-1,.,.,8.1*
COc1ccc(CN(C)C[C@@H]2OCCCC[C@H](C)Oc3ccc(NC(=O)Nc4ccc(C(F)(F)F)cc4)cc3C(=O)N([C@@H](C)CO)C[C@H]2C)cc1,12,52*,.,.,.,-2
c1cc2ccc3ccc(-n4cnnn4)c4ccc(c1)c2c34,0,.,12,25*,-19,.
CC(C)NC(=O)N(C)C[C@@H]1Oc2cc(C#CCN(C)C)ccc2S(=O)(=O)N([C@@H](C)CO)C[C@H]1C,-12,-12,.,.,.,-1
COc1cccc(NC(=O)N2C[C@@H](O)COC[C@H]3O[C@@H](CC(=O)NC4Cc5ccccc5C4)CC[C@@H]32)c1,3,-3,.,.,.,0
O=C(Nc1ccc(Cl)cc1)Nc1nc(-c2ccccc2O)cs1,-5,5,-1,-3,-9,0
O=C(O)c1cc(-n2nnnc2SCc2ccccc2F)ccc1Cl,.,-11,2,-5,2,1
SMILES,RAD54 branch,RAD52 inh,N-glyco inh,dFosB act,PvdQ inh,CFTR F508del cor
CCCCN(C=O)c1c(CC)nc2ccc(C(=O)NCCc3c[nH]c4ccccc34)cn12,3,-1,4,.,.,-1
Cc1ccnc(N2C(=O)c3cccc4c([N+](=O)[O-])ccc(c34)C2=O)c1,-1,-88,1,-5,-12,23*
COc1ccc(C(=O)c2ccc(N(C)C)cc2)c(OC)c1,2,-20,15,-2,0,11*
CN(C)CCCN(C(=O)c1ccc(S(=O)(=O)N2CCCCCC2)cc1)c1nc2cc3c(cc2s1)OCO3,13,7,-12,.,.,2
CCCCCCOC(=O)c1ccc(N)cc1,1,-32,-1,-1,-11,-5
Cn1cnc(Sc2ncnc3nc[nH]c23)c1[N+](=O)[O-],0,-4,136*,9,-18,2
CCOC(=O)Nc1cc2c(c(N)n1)N=C(c1ccccc1)CN2,.,-33,17,-2,-9,12*
O=C(COc1ccc(F)cc1Cl)Nc1cccc(S(=O)(=O)N2CCCCCC2)c1,-3,-9,-2,1,8,8.8*
CCOC(=O)c1nc(C)sc1-c1ccnn1S(=O)(=O)c1ccc(Cl)cc1Cl,.,-27,2,-13,-12,0
COc1ccc(CNCC(O)(c2ccc(Cl)cc2)c2ccc(Cl)cc2)cc1OC,8,.,-5,15,4,.
NC(=O)CC(NC(=O)Cc1cccc2ccccc12)c1ccc(N2CCC(N3CCCC3)CC2)c([N+](=O)[O-])c1 (stereo unspecified),0,13,1,0,8,-2
Clc1ccc2c(N/N=C/c3cccnc3)ccnc2c1,71*,-8,5,-27,-5,4
O=C(CN1CCC(NC(=O)C2CCCCC2)CC1)Nc1ccccc1,12,-7,1,-2,9,4
CCCCCC(=O)Nc1cc(N(C)C)nc2ccccc12,-3,.,-1,-7,-10,.
COc1ccc(CN(C)C[C@H]2OCCCC[C@H](C)Oc3ccc(NC(=O)Nc4ccc(C(F)(F)F)cc4)cc3C(=O)N([C@H](C)CO)C[C@H]2C)cc1,8,33,.,.,.,8.7*
O=C(C[C@H]1C=C[C@H](NC(=O)c2ccncc2)[C@H](CO)O1)Nc1ccc(-c2ccccc2)cc1,.,-2,.,.,.,0
CCCNC(=O)N1CC2(CCN(Cc3cccc(OC)c3)CC2)c2c([nH]c3cc(OC)ccc23)[C@@H]1CO,.,.,.,.,.,3
COCCCNc1nnc(Cc2ccc(Cl)cc2)c(=O)[nH]1,2,0,18,-4,-8,10*
COc1ccc(/C=N/N=C2/NC(=O)C(CC(=O)NC(N)=O)S2)cc1 (stereo unspecified),-15,-21,2,19*,-13,0

# High-throughput results (PubChem BioAssay)
